SENP8 block-1: SENP8 protease inhibitors, primary screen, biochemical, luminescence; inhibition, % at 10 µM; AID 2540, 2010; 1.2% of 330,000 active; Sentrin-specific protease 8 (Homo sapiens), Q96LD8; purified SENP8, Z-RLRGG-aminoluciferin cleavage; in the data active = inhibition above about 50%
TRAIL sens C8: viability loss with TRAIL in NB7+C8 cells, primary screen, TRAIL sensitizer project, cell-based, ATPlite luminescence. AID 624354, 2012. 1% of 360,000 active. inhibition (viability loss, TRAIL sensitization), % at 10 µM;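 active = compounds causing at least 50% loss of cell viability in the single-dose screen, relative to plate controls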
SENP6 block: SENP6 protease inhibitors, primary screen, biochemical, luminescence, uHTS | Sentrin-specific protease 6 (Homo sapiens), Q9GZR1 | Recombinant SENP6 catalytic domain, aminoluciferin luminescence | inhibition, % at 10 µM | 1.8% of 330,000 active | AID 2599, 2010;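 active = inhibition above about 50% at the single tested dose, limit read from the data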
Target sequence (Q9GZR1 628-1112 limits assumed): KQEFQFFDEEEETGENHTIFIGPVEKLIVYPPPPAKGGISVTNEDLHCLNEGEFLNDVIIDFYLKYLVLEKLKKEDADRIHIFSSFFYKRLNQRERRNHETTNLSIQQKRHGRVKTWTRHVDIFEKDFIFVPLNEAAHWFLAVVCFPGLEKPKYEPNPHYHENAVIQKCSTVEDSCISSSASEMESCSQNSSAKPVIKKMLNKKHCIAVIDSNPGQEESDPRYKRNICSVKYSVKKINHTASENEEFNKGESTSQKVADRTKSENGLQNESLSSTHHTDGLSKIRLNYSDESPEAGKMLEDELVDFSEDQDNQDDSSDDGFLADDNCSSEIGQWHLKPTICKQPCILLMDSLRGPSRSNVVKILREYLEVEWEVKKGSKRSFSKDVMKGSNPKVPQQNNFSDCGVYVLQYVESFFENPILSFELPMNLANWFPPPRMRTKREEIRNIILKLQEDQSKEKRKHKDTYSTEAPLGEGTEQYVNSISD
SENP8 block-2: human SENP8 protease inhibitors, primary screen, biochemical, fluorescence, Nedd8 protein substrate, uHTS; Sentrin-specific protease 8 (Homo sapiens), Q96LD8; inhibition, % at 20 µM; recombinant SENP8; 0.64% of 360,000 active; AID 602440, 2012; in the data active = inhibition mostly above about 40%, no sharp cut-off; inactive = mostly below about 27%
SENP7 inh: SENP7 protease inhibitors, primary screen, biochemical, luminescence, uHTS | Sentrin-specific protease 7 (Homo sapiens), Q9BQF6 | recombinant SENP7, Z-RLRGG-aminoluciferin luminescence, 40 min | inhibition, % at 5 µM | 1.5% of 330,000 active;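 active = inhibition above about 50% at the single test dose, limit read from the data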
PPC-1+TRAIL kill: compounds killing PPC-1 cancer cells with TRAIL present, primary screen, TRAIL potentiator project, ATPLite luminescence, uHTS. cell killing (% activity), % at 4 µM or 5 µM. AID 1443, 2008. PPC-1 cells + TRAIL, ATPLite viability luminescence. 0.41% of 220,000 active;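 active = cell killing above 50% in the first pass at 4 µM, then a duplicate retest at 5 µM averaging 50% or more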
SENP8 conf: human SENP8 protease inhibitors, confirmation, biochemical, Nedd8 protein substrate, single concentration; shares compounds with SENP8 block-2; purified SENP8, Nedd8-AMC/pro-Nedd8 cleavage fluorescence, 30 min; inhibition, % at 25 µM; 15% of 1,400 active; in the data active = inhibition mostly above about 39%, no sharp cut-off; inactive = mostly below about 34%
Large screens that a line does not name were inactive (follow-up assays come after a bar, where shown). A selection: hits, their analogues and other compounds. The true share with any hit is near 3%.

Cc1ccc(NC(=O)CSc2nnnn2C2CC2)cc1S(=O)(=O)N1CCOCC1	none (no result: PPC-1+TRAIL kill)
CCOC(=O)c1ccc(NC(=O)Cn2ncc(Cl)c(Cl)c2=O)cc1	none
CCCCCCN1C=CC=C/C1=C\C=C(C#N)C#N	SENP8 block-2 43 | SENP8 conf inactive
COC(=O)c1cn(C(=O)/C=C/c2ccc(OC)c(OC)c2)c2ccccc12	none
COc1ccc(-c2csc(C)n2)cc1OC	none
N#CC(c1ccc(Cl)nn1)c1ccccc1Cl (stereo not given)	SENP8 block-2 41 | SENP8 conf inactive
CCc1cc([N+](=O)[O-])cc(CC)c1N	SENP8 block-2 45 | SENP8 conf inactive
Cc1ccc([N+](=O)[O-])cc1NC(=O)c1ccc2c(c1)OCO2	none
O=C1C(=NO)CCCc2ccccc21	none (no result: SENP8 block-1, SENP6 block, SENP7 inh, PPC-1+TRAIL kill)
COc1ccc(C(CC(=O)NCC(OC)OC)NS(=O)(=O)c2ccc(Cl)cc2)cc1 (stereo not given)	none
Cc1cccc(NC(=O)c2ccoc2C)n1	none
COc1ccc(N=C2S/C(=C\c3ccc(C)s3)C(=O)N2CC(C)C)cc1	SENP8 block-2 44 | SENP8 conf inactive
Cc1cc(O)c(C(C)C)cc1N=Cc1cc([N+](=O)[O-])ccc1O	SENP8 block-2 73 | SENP8 conf inactive
CC1CCN(C(=O)C2CCC(CNS(=O)(=O)c3ccc4c(c3)C(C)(C)C(=O)N4C)CC2)CC1 (stereo not given)	none (no result: SENP8 block-1, SENP6 block, SENP7 inh, PPC-1+TRAIL kill)
COc1ccc(-c2nc(C#N)c(N3CCCCC3)o2)cc1	none (no result: PPC-1+TRAIL kill)
CCCOc1ccc(/C=N/NC(=S)Nc2ccccc2[N+](=O)[O-])c(O)c1	none (no result: SENP8 block-1, TRAIL sens C8, SENP6 block, SENP8 block-2, SENP7 inh)
Cc1cc(C)n(-c2ccc(NC(=O)C3CCN(Cc4ccc(C)o4)CC3)cc2)n1	none (no result: PPC-1+TRAIL kill)
Cc1noc(NS(=O)(=O)c2ccc(NC(=O)CCC3CCCC3)cc2)c1C	SENP8 block-2 43 | SENP8 conf inactive
CCOC(=O)C(CCCP(=O)(c1ccccc1)c1ccccc1)(NC(C)=O)C(=O)OCC	none
Cc1[nH]n(-c2ccc([N+](=O)[O-])cc2)c(=O)c1C=NCCc1c(C)[nH]c2ccccc12	SENP8 block-2 42 | SENP8 conf inactive
O=C(NCC1(N2CCCCC2)CCCCC1)c1cccc(S(=O)(=O)Nc2ccc(F)cc2)c1	none (no result: PPC-1+TRAIL kill)
Cc1nc2c(O)c3c(c(O)c2nc1C)C1C=CC3CC1	SENP8 block-2 42 (no result: SENP8 block-1, SENP6 block, SENP7 inh, PPC-1+TRAIL kill) | SENP8 conf inactive
COc1ccc(-c2csc(C)n2)cc1	none
CC(=O)Nc1ccccc1NC(=O)C/C(C)=N/NC(=O)c1ccc([N+](=O)[O-])c(Cl)c1	SENP8 block-2 40 | SENP8 conf inactive
CC(=O)Nc1nc(-c2ccc([N+](=O)[O-])cc2)cs1	none
CCCOc1ccc(CCC(=O)N/N=C/c2ccco2)cc1	SENP8 block-2 44 | SENP8 conf inactive
Cc1ccc(N2C(=O)[C@@H]3[C@H](C2=O)C2c4ccccc4C=CN2[C@@H]3C(=O)c2ccco2)cc1 (stereo not given in full)	SENP8 block-2 49 (no result: SENP8 block-1, SENP6 block, SENP7 inh) | SENP8 conf 89
Cc1sc2ncnc(N/N=C/c3ccc(O)cc3)c2c1C	none
COc1ccc(CNC(=O)Cn2ccc(N)nc2=O)cc1	SENP8 block-2 45 (no result: PPC-1+TRAIL kill) | SENP8 conf inactive
CC(=O)n1cc(CO)c2ccccc21	SENP8 block-2 45 (no result: PPC-1+TRAIL kill) | SENP8 conf inactive
C[C@@H](OC(=O)c1[nH]cnc1C(=O)N1CCc2ccccc2C1)c1ccccc1	SENP8 block-2 52 (no result: PPC-1+TRAIL kill) | SENP8 conf 86
CCC(CO)Oc1cc(NCc2ccncc2)c2ncn(C(C)C)c2c1 (stereo not given)	SENP8 block-2 41 (no result: PPC-1+TRAIL kill) | SENP8 conf inactive
O=S(=O)(c1ccccc1)N1CCN(C2CCCCCCC2)CC1	SENP8 block-2 41 | SENP8 conf inactive
O=C(COC(=O)c1ccccc1)NCC1COc2ccccc2O1 (stereo not given)	none (no result: SENP8 block-1, SENP6 block, SENP7 inh, PPC-1+TRAIL kill)
O=S(=O)(c1ccccc1)N1CCN(S(=O)(=O)c2ccccc2)C1	SENP8 block-2 41 | SENP8 conf inactive
O=C(NC1CCCC1)C(c1cccs1)N(Cc1ccco1)C(=O)c1csnn1 (stereo not given)	SENP8 block-2 40 | SENP8 conf inactive
NC(=O)CC(NC(=O)c1ccccc1)C(=O)O (stereo not given)	SENP8 block-2 42 (no result: PPC-1+TRAIL kill) | SENP8 conf inactive
Cc1ccccc1N1CC(=O)N(c2ccccc2C)CC1=O	none
O=[N+]([O-])c1cccc(C(=Nc2cccc(Cl)c2)NO)c1	SENP8 block-2 41 | SENP8 conf inactive
Cc1ccc(OCC(=O)NCCN2CCOCC2)cc1C	SENP8 block-2 43 | SENP8 conf inactive
CCCNC(=O)C1(C)CCCN(C(=O)c2cccc(C#N)c2)C1 (stereo not given)	none (no result: SENP8 block-1, SENP6 block, SENP7 inh, PPC-1+TRAIL kill)
COc1ccc(NC(=O)[C@@H](NC(=O)N2C[C@H]3C[C@@H](C2)c2cccc(=O)n2C3)C(C)C)cc1OC	SENP8 block-2 45 (no result: PPC-1+TRAIL kill) | SENP8 conf inactive
O=C(Nc1c(-c2ccc3c(c2)OCO3)[nH][nH]c1=O)c1ccccc1	none (no result: SENP8 block-1, SENP6 block, SENP7 inh, PPC-1+TRAIL kill)
COc1ccc(OCC(=O)N/N=C(\C)c2ccc(-n3ccnc3)cc2)cc1	none
Cc1ccccc1C1=C/C(=C(\SS/C(C(=O)c2ccc(OCC(=O)O)c(Cl)c2Cl)=C2\C=C(c3ccccc3C)SS2)C(=O)c2ccc(OCC(=O)O)c(Cl)c2Cl)SS1	SENP8 block-2 41 (no result: SENP8 block-1, SENP6 block, SENP7 inh, PPC-1+TRAIL kill) | SENP8 conf 56
CC1=C/C(=C\C=C(C#N)C#N)N(C)c2ccccc21	SENP8 block-2 50 | SENP8 conf inactive
c1ccc(Nc2cc(Nc3ccccc3)[nH]n2)cc1	SENP8 block-2 55 | SENP8 conf inactive
O=C(OCc1ccccc1)N1C=CCC[C@@H]1c1c(Cl)cccc1Br	none (no result: SENP8 block-1, SENP6 block, SENP7 inh, PPC-1+TRAIL kill)
CN1C2=CC=CC=CC2=[N+](C)C12C=CC(=[N+]([O-])[O-])C=C2[N+](=O)[O-] (stereo not given)	SENP8 block-2 53 | SENP8 conf inactive
CCS(=O)(=O)N1CCC(C(=O)N2CCc3ccccc3C2)CC1	SENP8 block-2 44 | SENP8 conf 77

High-throughput results as filed in PubChem.
